Read-out in assay [1]: Interleukin-8 (IL8), CXCL8 (gene 3576)
Briefly: BSK_3C_IL8: BioMAP Diversity Plus: 3C Assay for Interleukin-8 (IL8) Biomarker Activity (AID 2283020). As to conditions: primary human endothelial cells (HUVEC); actives raise or lower the signal. The procedure, abridged: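 ELISA read-out of IL-8 from human umbilical vein endothelium, measured 24 h after chemical dosing. Activity is expressed relative to DMSO negative control, with both increases and decreases fitted.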

Read-out in assay [2]: Monokine induced gamma interferon (MIG), CXCL9 (gene 4283)
Briefly: BSK_3C_MIG: BioMAP Diversity Plus: 3C Assay for Monokine induced gamma interferon (MIG) Biomarker Activity (AID 2283021).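 For AC50: MIG protein level measured by immunoassay in the treated endothelial cultures.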 As to conditions: primary human endothelial cells (HUVEC); actives raise or lower the signal. The procedure, abridged:
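Read-out is ELISA detection of MIG on human umbilical vein endothelial cells, taken 24 h after dosing. Gain or loss of signal was scored relative to DMSO controls using bidirectional curve fitting.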

Assay [3] addresses human Vitamin D Receptor (VDR), VDR (gene 7421) (UniProt P11473). Put plainly: ATG_VDR_TRANS: Attagene TRANS-FACTORIAL HepG2 Assay for human Vitamin D Receptor (VDR) (AID 2283022; active = hit-call score of the fitted dose curve at least 0.9, where 1 is the maximum). The essentials:
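HepG2 cells were transiently transfected with GAL4-UAS reporter units and a chimeric VDR-Gal4 construct, then dosed for 24 hours. Reporter mRNA was quantified by RT-PCR, fluorescent labeling, HpaI digestion and capillary electrophoresis; gain of signal analysed vs DMSO.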

A short description of assay [4]: BSK_3C_SRB: Viability Assessment in the BioMAP Diversity Plus: 3C Assay (AID 2283023).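 Note: fitted both ways against DMSO so a hit may be signal rise or drop.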 The following applies: primary human endothelial cells (HUVEC). The procedure, abridged:
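Human umbilical vein endothelial cells in the 3C system, treated 24 h. Total protein measured by 0.1% sulforhodamine B staining after 10% TCA fixation, read at 560 nm; bidirectional fit versus DMSO.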

Read-out in assay [5]: Matrix Metallopeptidase 1 (MMP1), MMP1 (gene 4312)
Briefly: BSK_BE3C_MMP1: BioMAP Diversity Plus: BE3C Assay for Matrix Metallopeptidase 1 (MMP1) Biomarker Activity (AID 2283024). As to conditions: primary human bronchial epithelial cells; actives raise or lower the signal. The essentials: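 Human bronchial epithelial cells (BE3C system) exposed to compound for 24 h; MMP1 then quantified by ELISA. Activity was fitted in both directions relative to DMSO.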

Read-out in assay [6]: Pselectin, SELP (gene 6403)
Put plainly: BSK_4H_Pselectin: BioMAP Diversity Plus: 4H Assay for Pselectin Biomarker Activity (AID 2283026). The following applies: primary human endothelial cells (HUVEC); actives raise or lower the signal. The essentials: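 ELISA read-out of P-selectin on human umbilical vein endothelium after 24 h of dosing. Values derive from bidirectional fitting relative to DMSO. Parallel SRB protein staining flagged overt cytotoxicity.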

Assay [7] in a line: BSK_4H_SRB: Viability Assessment in the BioMAP Diversity Plus: 4H Assay (AID 2283027).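 For AC50: curves fitted both ways versus DMSO so AC50 may be loss or gain.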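 Note: cells exposed to compound for 24 h before staining.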 As to conditions: primary human endothelial cells (HUVEC). The essentials:
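Human umbilical vein endothelial cells, 24 h after chemical dosing; total protein measured by 0.1% sulforhodamine B staining after 10% TCA fixation, read at 560 nm. Bidirectional fitting against DMSO.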

The nature of assay [8]: BSK_BE3C_SRB: Viability Assessment in the BioMAP Diversity Plus: BE3C Assay (AID 2283028). The following applies: primary human bronchial epithelial cells. The essentials:
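Human bronchial epithelial primary cells in confluent culture, 24 h after chemical dosing; total protein by 0.1% SRB staining after 10% TCA fixation, read at 560 nm. Bidirectional fitting versus DMSO baseline.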

Read-out in assay [9]: Urokinase-type plasminogen activator receptor (uPAR), PLAUR (gene 5329)
Put plainly: BSK_4H_uPAR: BioMAP Diversity Plus: 4H Assay for Urokinase-type plasminogen activator receptor (uPAR) Biomarker Activity (AID 2283030). The following applies: primary human endothelial cells (HUVEC); actives raise or lower the signal. The procedure, abridged:
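Human umbilical vein endothelial cells in the 4H system, 24 h after chemical dosing. Cell-surface uPAR measured by ELISA, fitted in both directions versus DMSO; cytotoxicity checked by SRB total protein in parallel cultures.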

Read-out in assay [10]: Vascular endothelial growth factor receptor 2 (Homo sapiens) (UniProt P35968)
Briefly: BSK_4H_VEGFRII: BioMAP Diversity Plus: 4H Assay for Vascular endothelial growth factor receptor 2 (VEGFR2) Biomarker Activity (AID 2283031).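 For AC50: cell-surface VEGFR2 protein level quantified by ELISA.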 As to conditions: primary human endothelial cells (HUVEC); actives raise or lower the signal. The procedure, abridged: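 Primary human umbilical vein endothelial cells (4H system), 24 h exposure; cell-surface VEGFR2 measured by ELISA. Bidirectional fitting versus DMSO; cytotoxicity checked in parallel by SRB total-protein staining.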

Read-out in assay [11]: Human Leukocyte Antigen - DR isotype (HLADR), HLA-DRA (gene 3122)
Put plainly: BSK_BE3C_HLADR: BioMAP Diversity Plus: BE3C Assay for Human Leukocyte Antigen - DR isotype (HLADR) Biomarker Activity (AID 2283032). The following applies: primary human bronchial epithelial cells; actives raise or lower the signal. The procedure, abridged:
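ELISA read-out of HLA-DR on human lung bronchial epithelial primary cells, measured 24 h post-dosing. Both increases and decreases were scored relative to DMSO vehicle.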

Read-out in assay [12]: Vascular cell adhesion molecule 1 (VCAM1), VCAM1 (gene 7412)
Put plainly: BSK_4H_VCAM1: BioMAP Diversity Plus: 4H Assay for Vascular cell adhesion molecule 1 (VCAM1) Biomarker Activity (AID 2283033).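 For outcome: cell-surface VCAM-1 protein measured by ELISA.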 The following applies: primary human endothelial cells (HUVEC); actives raise or lower the signal. The procedure, abridged:
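ELISA read-out of VCAM-1 on human umbilical vein endothelium 24 hours after chemical dosing; gain or loss of signal was fitted relative to DMSO, with sulforhodamine B staining of parallel cultures flagging overt cytotoxicity.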

Read-out in assay [13]: Monokine induced gamma interferon (MIG), CXCL9 (gene 4283)
Briefly: BSK_BE3C_MIG: BioMAP Diversity Plus: BE3C Assay for Monokine induced gamma interferon (MIG) Biomarker Activity (AID 2283035).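 Note: MIG protein measured by ELISA in BE3C cultures after 24 h of dosing.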 As to conditions: primary human bronchial epithelial cells; actives raise or lower the signal. The essentials:
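Primary human bronchial epithelial cells treated for 24 h; MIG levels measured by ELISA, fitted bidirectionally versus DMSO. Parallel SRB total-protein staining assessed cytotoxicity.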

Read-out in assay [14]: Plasminogen activator inhibitor-1 (PAI1), SERPINE1 (gene 5054)
Put plainly: BSK_BE3C_PAI1: BioMAP Diversity Plus: BE3C Assay for Plasminogen activator inhibitor-1 (PAI1) Biomarker Activity (AID 2283037). The following applies: primary human bronchial epithelial cells; actives raise or lower the signal. The essentials:
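Primary human lung bronchial epithelial cells; chemical dosing; 24 h; PAI-1 measured by ELISA; bidirectional fit referenced to DMSO as negative control.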

Read-out in assay [15]: Thrombomodulin, THBD (gene 7056)
Briefly: BSK_3C_Thrombomodulin: BioMAP Diversity Plus: 3C Assay for Thrombomodulin Biomarker Activity (AID 2283029). As to conditions: primary human endothelial cells (HUVEC); actives raise or lower the signal. The procedure, abridged:
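Read-out is ELISA of thrombomodulin on human umbilical vein endothelium 24 h after chemical dosing. Gain or loss of signal is scored relative to DMSO. Overt cytotoxicity is checked in parallel cultures by sulforhodamine B staining.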

Read-out in assay [16]: urokinase plasminogen activator (uPA), PLAU (gene 5328)
Briefly: BSK_BE3C_uPA: BioMAP Diversity Plus: BE3C Assay for urokinase plasminogen activator (uPA) Biomarker Activity (AID 2283038).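 Note: uPA protein level quantified by ELISA in cell cultures; uPA read one day after compound addition.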 As to conditions: primary human bronchial epithelial cells; actives raise or lower the signal. The procedure, abridged:
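Primary human bronchial epithelial cells, uPA measured by ELISA 24 h after dosing. Bidirectional change relative to DMSO; cytotoxicity checked in parallel cultures by sulforhodamine B total-protein staining.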

Read-out in assay [17]: Urokinase-type plasminogen activator receptor (uPAR), PLAUR (gene 5329)
Briefly: BSK_BE3C_uPAR: BioMAP Diversity Plus: BE3C Assay for Urokinase-type plasminogen activator receptor (uPAR) Biomarker Activity (AID 2283039).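 Note: cells exposed to compound for one day before measurement.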 As to conditions: primary human bronchial epithelial cells; actives raise or lower the signal. The essentials: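 Human bronchial epithelial primary cells; chemical exposure 24 h; uPAR by ELISA; bidirectional fit vs DMSO control.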

Read-out in assay [18]: Interferon-gamma inducible Protein 10 (IP10), CXCL10 (gene 3627)
Put plainly: BSK_BE3C_IP10: BioMAP Diversity Plus: BE3C Assay for Interferon-gamma inducible Protein 10 (IP10) Biomarker Activity (AID 2283034). The following applies: primary human bronchial epithelial cells; actives raise or lower the signal. The procedure, abridged: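 Chemical is dosed onto human lung bronchial epithelial primary cells, cultures are incubated 24 h, and IP-10 is then quantified by ELISA. Gain or loss of signal is fitted in both directions relative to DMSO.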

Broadly, the AC50 is the concentration giving half of the maximal activity seen.

Values joined by “and” are separate entries in the source; they are usually repeats but may differ in a detail not shown here. Equal values may be shown once. Results filed as inconclusive are left out. Some compounds were tested as several samples or in several runs, with calls that do not always agree. Active and inactive are the calls of the source. Rule for the calls, unless noted: active = hit-call score of the fitted dose curve at least 0.9, where 1 is the maximum; inactive = score below 0.9.

Sequence of human Vitamin D Receptor (VDR), VDR (gene 7421) (P11473 whole entry, looked up, the tested form may be a part): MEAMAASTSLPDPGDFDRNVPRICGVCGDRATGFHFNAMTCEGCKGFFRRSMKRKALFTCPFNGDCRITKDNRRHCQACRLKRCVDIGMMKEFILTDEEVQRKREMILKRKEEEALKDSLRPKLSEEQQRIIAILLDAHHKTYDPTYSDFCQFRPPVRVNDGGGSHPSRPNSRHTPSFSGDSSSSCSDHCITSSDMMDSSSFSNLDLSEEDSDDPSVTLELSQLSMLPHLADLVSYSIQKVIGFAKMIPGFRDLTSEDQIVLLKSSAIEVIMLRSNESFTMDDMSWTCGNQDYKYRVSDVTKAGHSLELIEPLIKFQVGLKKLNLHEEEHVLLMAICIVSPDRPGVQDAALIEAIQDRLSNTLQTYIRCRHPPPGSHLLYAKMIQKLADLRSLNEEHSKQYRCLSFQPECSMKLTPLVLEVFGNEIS

Take `NC(=O)C(F)(F)C(F)(F)C(F)(F)C(F)(F)F`: the outcome in assay [1], in assay [2], in [3], in assay [4], in [5] and in [6] was inactive. The outcome in assay [7], in assay [8], in assay [9], in assay [10], in assay [11] and in assay [12] was inactive. Besides, the result in assay [13] and in assay [14] was inactive. For the same compound, the AC50 in [14] was 4800 nM (active).

In the case of `FC(F)(F)C(F)(F)C(F)(F)C(F)(F)C(F)(F)C(F)(F)C(F)(F)C(F)(F)CCS`, the outcome in assay [1], in assay [2], in [3], in assay [4], in assay [5] and in assay [6] was inactive. Moreover, the outcome in assay [7], in [8], in assay [15], in [9], in assay [10] and in assay [11] was inactive. Also, the result in [12], in assay [13], in assay [14], in [16] and in assay [17] was inactive.

With `CCCCCCOC(=O)c1ccccc1O`, the AC50 in assay [1] was 41.7 µM (active) and 44.8 µM (active); in assay [2], 41.2 µM (active) and 40.8 µM (active); in assay [4], 39.5 µM (active) and 43.2 µM (active); in assay [6] it was 40.7 µM (active) and 41.9 µM (active); in assay [7], 44.2 µM (active) and 42.6 µM (active); in assay [9] it was 38.5 µM (active) and 44.3 µM (active). Also, the AC50 in assay [12] is 43.2 µM (active) and 42.5 µM (active). Besides, the result in [3], in assay [5], in [8], in assay [10], in [11] and in assay [18] was inactive. Also, the outcome in [13] and in assay [14] was inactive.

Turning to `OCC(F)(F)C(F)(F)C(F)(F)C(F)(F)C(F)(F)C(F)F`, the outcome in assay [1], in [2], in assay [3], in assay [4], in [5] and in assay [6] was inactive. Moreover, the outcome in [7], in [8], in assay [9], in assay [10], in assay [11] and in [12] was inactive. Further, the outcome in [13], in assay [14] and in assay [17] was inactive.

In the case of `C=C(C)C(=O)OCCC(F)(F)C(F)(F)C(F)(F)C(F)(F)C(F)(C(F)(F)F)C(F)(F)F`, the result in assay [1], in assay [2], in assay [3], in [4], in [5] and in assay [6] was inactive. Also, the outcome in [7], in assay [8], in assay [15], in [9], in assay [10] and in [11] was inactive. In addition, the outcome in [12], in [13], in assay [14] and in assay [16] was inactive.

Turning to `C=C(C)C(=O)OCC(F)(F)C(F)(F)C(F)(F)F`, the outcome in [1], in assay [2], in [3], in assay [4], in assay [5] and in [6] was inactive. Moreover, the outcome in [7], in assay [8], in assay [9], in assay [10], in assay [11] and in [12] was inactive. Moreover, the outcome in assay [13], in [14] and in [16] was inactive.

For `O=C(O)C(F)(F)C(F)(F)C(F)(F)C(F)(F)C(F)(F)C(F)(F)C(F)(F)C(F)(F)C(F)(F)C(F)(F)C(F)(F)C(F)(F)C(F)(F)F`, the outcome in assay [1], in [2], in [4], in [5], in assay [6] and in [7] was inactive. For the same compound, the result in [8], in assay [15], in assay [9], in assay [10], in assay [11] and in assay [12] was inactive. In addition, the result in assay [13] and in assay [14] was inactive. In assay [10], the AC50 was 932 nM (active).

The record behind these values is PubChem BioAssay (EPA / NIEHS).
